A short description of experiment [1]: NCI Yeast Anticancer Drug Screen. Data for the rad50 strain (AID 155).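 Also: 0% = growth of vehicle-only cultures of the same strain.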 Particulars: S. cerevisiae rad50 strain growth inhibition; at 50.0 µM; stronger effect = higher value. In short, it runs like this:
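Readout: growth inhibition relative to vehicle-treated cultures. Compound exposure was carried out in a genetically defined yeast strain deficient in DNA damage repair.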

The nature of experiment [2]: NCI Yeast Anticancer Drug Screen. Data for the mec2-1 strain (AID 157). Particulars: S. cerevisiae mec2-1 strain, at 50.0 µM, stronger effect = higher value. In short, it runs like this: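 Readout is yeast growth inhibition, normalised to vehicle-treated controls, in the mec2-1 strain exposed to compound.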
Experiment [3] is described as follows: NCI Yeast Anticancer Drug Screen. Data for the sgs1 mgt1 strain (AID 161).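 Also: 0% = growth of cultures given vehicle only.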 Particulars: S. cerevisiae sgs1 mgt1 strain, at 50.0 µM, stronger effect = higher value. The method in brief: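 Compounds are added to genetically altered yeast, and growth is compared with cultures given vehicle alone to give percent inhibition.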
Experiment [4] is described as follows: NCI Yeast Anticancer Drug Screen. Data for the cln2 rad14 strain (AID 165).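 Also: 0% = growth equal to vehicle treated cultures.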 To be noted: S. cerevisiae cln2 rad14 strain, at 50.0 µM, stronger effect = higher value. In short, it runs like this: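 Relative to vehicle controls, growth inhibition of compound-treated cln2 rad14 yeast was recorded.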
Experiment [5] in a line: NCI Yeast Anticancer Drug Screen. Data for the bub3 strain (AID 167). To be noted: S. cerevisiae bub3 mutant strain, at 50.0 µM, stronger effect = higher value. In short, it runs like this: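 Readout: yeast growth inhibition, expressed relative to vehicle-only wells. The test organism is a mutant strain from a panel with lesions in DNA repair or checkpoint genes.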
Experiment [6] can be described thus: NCI Yeast Anticancer Drug Screen. Data for the mlh1 rad18 strain (AID 175). Particulars: S. cerevisiae mlh1 rad18 strain growth inhibition; at 50.0 µM; stronger effect = higher value. In short, it runs like this:
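Test agents were incubated with a yeast strain of defined genotype (DNA damage repair defect). Inhibition of growth was derived by comparison with vehicle-exposed cultures.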

SMILES strings stand for the structures. Values joined by “and” are separate entries in the source; they are usually repeats but may differ in a detail not shown here. Equal entries are not always repeated. The panel holds about 79,000 compounds, 15% with a hit somewhere; the sample as a whole holds those more often. Some structures have more than one record in an assay (separate samples or runs), and their calls can disagree. Active and inactive are the calls of the source. Rule as the data show it: active = growth inhibition above about 70%; inactive = the rest.

Consider `C/C=C/C=C/c1cc2cc3c(c(O)c2c(=O)[nH]1)C1(CC3)C(O)=c2c(=O)c3c(=O)cc(OC)c(=O)c=3c(=O)c2=C1O` (configuration not stated), for which the growth inhibition in experiment [1] was 86.8% (active) and 80.7% (active); in experiment [2], 89.8% (active) and 74.3% (active); in experiment [3], 88.7% (active) and 75.2% (active); in experiment [4], 81.8% (active) and 60% (inactive); in experiment [5] it was 83% (active) and 80.5% (active); in experiment [6], 78.6% (active).
As for `O=C1C(c2ccccc2)=C(c2ccccc2)C(c2ccccc2)=C1c1ccccc1`, the growth inhibition in experiment [1] was 36.6% (inactive) and 12.2% (inactive); in experiment [2], -3.9% (inactive) and 8.35% (inactive); in experiment [3] it was 15.8% (inactive) and 25.2% (inactive); in experiment [4], -14% (inactive) and -2.4% (inactive); in experiment [5] it was 0.25% (inactive) and 12.2% (inactive); in experiment [6], 18.7% (inactive) and 8.9% (inactive).
Take `COC1OC2COC(C)(C)OC2C1NS(=O)(=O)Cc1ccccc1` (configuration not stated): the growth inhibition in experiment [1] is 2.8% (inactive) and 0.75% (inactive); in experiment [2], -6.85% (inactive) and -9.65% (inactive); in experiment [3], -2.1% (inactive) and -4.05% (inactive); in experiment [4], -32.6% (inactive) and -34.1% (inactive); in experiment [5], -3.45% (inactive) and -11.8% (inactive); in experiment [6], -14.1% (inactive) and -6.35% (inactive).
As to `O=C1C(O)=C(Cl)C(=O)C(O)=C1Cl`, the growth inhibition in experiment [1] is 6.7% (inactive) and 13.6% (inactive); in experiment [2], 2.3% (inactive) and -26.3% (inactive); in experiment [3], -2.15% (inactive) and 25.3% (inactive); in experiment [4], -0.2% (inactive) and 5.3% (inactive); in experiment [5] it was 29.9% (inactive) and -11.3% (inactive); in experiment [6] it was -12.9% (inactive) and -3.2% (inactive).
Regarding `Cc1cn(C2CC(CCCO)C(CO)O2)c(=O)[nH]c1=O` (configuration not stated), the growth inhibition in experiment [1] was -6.5% (inactive) and -9.9% (inactive); in experiment [2], -7% (inactive) and -5.25% (inactive); in experiment [3], 6.7% (inactive) and 2.7% (inactive); in experiment [4] it was -2.8% (inactive) and 16.1% (inactive); in experiment [5], 2.3% (inactive) and 0.3% (inactive); in experiment [6], 5.35% (inactive) and 0.6% (inactive).
Regarding `Cn1c(=O)c(Br)cn(C2OC(CO)C3OC32)c1=O` (configuration not stated), the growth inhibition in experiment [1] was -6.35% (inactive) and -9.05% (inactive); in experiment [2], -0.8% (inactive) and -4.2% (inactive); in experiment [3] it was 18.1% (inactive) and 4.9% (inactive); in experiment [4], -19.4% (inactive) and -15.4% (inactive); in experiment [5], 25.4% (inactive) and -4.1% (inactive); in experiment [6], 4.15% (inactive) and -0.65% (inactive).
Take `CC(C)CC(NC(=O)COc1ccc(Cl)cc1Cl)C(=O)O` (configuration not stated): the growth inhibition in experiment [1] is -16.8% (inactive) and -4.25% (inactive); in experiment [2] it was -3.15% (inactive) and -14.4% (inactive); in experiment [3], 7.55% (inactive) and -4.15% (inactive); in experiment [4], -50.5% (inactive) and -21.7% (inactive); in experiment [5] it was 4.5% (inactive) and 13.7% (inactive); in experiment [6], -3.8% (inactive) and -11.1% (inactive).
Turning to `CC(=O)Nc1cc(NC(C)=O)c2ccccc2c1O`, the growth inhibition in experiment [1] is -2.65% (inactive) and 4.1% (inactive); in experiment [2], 22% (inactive) and 5.85% (inactive); in experiment [3], 13.2% (inactive) and 8% (inactive); in experiment [4], 6.05% (inactive) and 25.1% (inactive); in experiment [5], 18.9% (inactive) and 14.3% (inactive); in experiment [6] it was 2.7% (inactive) and 6.75% (inactive).
Take `O=C(NCc1ccccc1)C1C(=O)C(=O)N(Cc2ccccc2)C1=O` (configuration not stated): the growth inhibition in experiment [1] was -29.4% (inactive) and 4.55% (inactive); in experiment [2], -22.6% (inactive) and 0.8% (inactive); in experiment [3], -12.2% (inactive) and -8.45% (inactive); in experiment [4] it was 2% (inactive) and 14% (inactive); in experiment [5], -8.8% (inactive) and -3.45% (inactive); in experiment [6] it was -36% (inactive) and 2.6% (inactive).
For the compound `O=C(CCCCCCCCC(=O)NCC1(c2ccccc2)CCN(Cc2ccccc2)CC1)NCC1(c2ccccc2)CCN(Cc2ccccc2)CC1`, the growth inhibition in experiment [1] is -7.45% (inactive) and 8.25% (inactive); in experiment [2], -17.1% (inactive) and 6.25% (inactive); in experiment [3], -13.8% (inactive) and -19.2% (inactive); in experiment [4], -11.4% (inactive) and 2.2% (inactive); in experiment [5], 10.4% (inactive) and 3.6% (inactive); in experiment [6] it was -0.55% (inactive) and 26.4% (inactive).
Turning to `Cc1c2cc(O)c(=O)cc-2oc2cc(O)c(O)cc12`, the growth inhibition is 45.9% (inactive) and 30.5% (inactive) in experiment [1]; 29.6% (inactive) and 6.2% (inactive) in experiment [2]; 36.1% (inactive) and 50.1% (inactive) in experiment [3]; 20.9% (inactive) and 31.9% (inactive) in experiment [4]; 36.7% (inactive) and 47.6% (inactive) in experiment [5]; 40.1% (inactive) and 34.9% (inactive) in experiment [6].
Regarding `COC1C(O)C(O)C(O)C(O)C1O` (configuration not stated), the growth inhibition in experiment [1] is 0.95% (inactive) and -11.2% (inactive); in experiment [2] it was -4.8% (inactive) and -13.4% (inactive); in experiment [3] it was -0.35% (inactive) and -18.1% (inactive); in experiment [4], 21.2% (inactive) and 9.9% (inactive); in experiment [5], -3.1% (inactive) and -31.4% (inactive); in experiment [6] it was -0.45% (inactive) and -15.6% (inactive).
On to `CC(CCC(C)C(=O)O)C(=O)O` (configuration not stated), for which the growth inhibition in experiment [1] is -10.1% (inactive) and 40.4% (inactive); in experiment [2] it was -12.8% (inactive) and 9.8% (inactive); in experiment [3], -2.05% (inactive) and 15.4% (inactive); in experiment [4], 12.2% (inactive) and 13% (inactive); in experiment [5], -15.1% (inactive) and 22.6% (inactive); in experiment [6], -0.25% (inactive) and 27.9% (inactive).
For the compound `CN1C(=O)N/C(=C\c2ccc(S(=O)(=O)N/N=C\C(O)C(O)C(O)C(O)CO)cc2)C1=O` (configuration not stated), the growth inhibition was 2.65% (inactive) and 7.85% (inactive) in experiment [1]; 8.3% (inactive) and 22.2% (inactive) in experiment [2]; 17.9% (inactive) and -4.2% (inactive) in experiment [3]; 7.65% (inactive) and 3.75% (inactive) in experiment [4]; -19.1% (inactive) and -1% (inactive) in experiment [5]; 15.3% (inactive) and 41.5% (inactive) in experiment [6].
Take `Cc1ccc2ccccc2[n+]1C`: the growth inhibition is 31.9% (inactive) and -24.6% (inactive) in experiment [1]; -7.45% (inactive) and -34.3% (inactive) in experiment [2]; -1.25% (inactive) and -16.4% (inactive) in experiment [3]; -36.9% (inactive) and 1.2% (inactive) in experiment [4]; -1.5% (inactive) and -26.8% (inactive) in experiment [5]; -5.4% (inactive) and -20.4% (inactive) in experiment [6].
As to `CCc1cc(-c2ccc(OC)cc2)c(C#N)c(=S)n1C1OC(COC(C)=O)C(OC(C)=O)C(OC(C)=O)C1OC(C)=O` (configuration not stated), the growth inhibition in experiment [1] is 40% (inactive) and 5.75% (inactive); in experiment [2] it was 1.35% (inactive) and -4.9% (inactive); in experiment [3], -10.4% (inactive) and -18.7% (inactive); in experiment [4], -20.9% (inactive) and -29.4% (inactive); in experiment [5], -0.9% (inactive) and 1.85% (inactive); in experiment [6], 11.2% (inactive) and 7.05% (inactive).
As to `CC(=O)Nc1cccc2c1C(=O)OC2=O`, the growth inhibition in experiment [1] is 8.65% (inactive) and 1.9% (inactive); in experiment [2], -3.9% (inactive) and -0.15% (inactive); in experiment [3], 5.05% (inactive) and -16.7% (inactive); in experiment [4], -6.3% (inactive) and -20.6% (inactive); in experiment [5], -1.9% (inactive) and -0.8% (inactive); in experiment [6] it was -8.1% (inactive) and -4.7% (inactive).

For the origin of these results see PubChem BioAssay (NCI).
